In PubChem BioAssay AID1490 (National Center for Advancing Translational Sciences (NCATS), 2009):
The whole screen tested about 310,000 compounds, of which about 11,000 (3.5%) were called active. Not shown: some 4% with an inconclusive outcome. The call rests on the fitted dose curve; in most records, active means well fitted inhibition curve with a large enough effect; inconclusive means small, poorly fitted or top-dose-only effect, or another doubt; inactive means no such curve, though single readings can be large or run the other way. For the sample, actives were picked, then their nearest neighbours and some compounds at random.

target: 4'-phosphopantetheinyl transferase ffp (Bacillus subtilis) (UniProt Q9F4F7); assay: qHTS Assay for Inhibitors of Bacillus subtilis Sfp phosphopantetheinyl transferase (PPTase); settings: Biochemical Sfp PPTase activity;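 further: the enzyme is Sfp with the accession as filed and its product quenches rhodamine fluorescence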;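 on largest response in the series, negative = inhibition: 0% = enzyme reaction without inhibitor and -100% = no enzyme wells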
Method in brief: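 Step 1, compound plus 15 nM Sfp-PPTase, 15 min, room temperature. Step 2, add rhodamine-CoA (5 uM) and BHQ-2-YbbR (12.5 uM). Step 3, read 525/598 nm fluorescence at 0 and 30 min.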
Potency means the concentration at half of the fitted maximal effect.

Structure (SMILES) | largest response in the series, negative = inhibition | Potency
Cn1nccc1/C=N\NC(=O)c1ccc(Cl)cc1 | 9.85% (inactive) | –
O=C(Nc1cn(-c2ccccc2)nc1-c1ccccc1)c1ccccc1 | -4.06% (inactive) | –
CCC(CC)COC(=O)C1=C(C)NC(=O)NC1c1ccc([N+](=O)[O-])cc1 (configuration not stated) | 7.14% (inactive) | –
COc1ccc(C(=O)NC2CC(C)(C)NC(C)(C)C2)cc1OC | 0.887% (inactive) | –
COc1ccc(C(C)C)cc1S(=O)(=O)Nc1ncn[nH]1 | 16.1% (inactive) | –
CCC(C)[C@H]1COCCS(=O)(=O)N1Cc1ccc(C)cc1 (some centres not stated) | 13.1% (inactive) | –
C=CCOC(=O)C1=C(C)NC(C)=C(C(=O)OCC=C)C1c1cccs1 | 24.6% (inactive) | –
Cn1c(=O)c([N+](=O)[O-])c(Oc2ccccc2)c2ccccc21 | – | 20 µM (active)
CCC(C)c1ccc(NC(=S)N2CCCC2)cc1 (configuration not stated) | 7.33% (inactive) | –
Cc1ccnc(NS(=O)(=O)c2ccc(NC(=O)c3ccc(S(=O)(=O)N4CCOCC4)cc3)cc2)n1 | 28.5% (inactive) | –
COc1cc(CN2CCN(Cc3ccc(C)cc3)CC2)c([N+](=O)[O-])cc1OC | – | 56.2 µM (active)
O=C(c1n[nH]c2c1CCC2)N1CCCC(Nc2cccc(F)c2)C1 (configuration not stated) | 4.84% (inactive) | –
O=C(NCc1ccc2c(c1)OCO2)C(=O)NCC1OCCN1S(=O)(=O)c1ccc(F)cc1 (configuration not stated) | 4.15% (inactive) | –
CC(=O)NS(=O)(=O)c1ccc(N/C(N)=N/c2nc(C)cc(C)n2)cc1 | 6.28% (inactive) | –
O=[N+]([O-])c1ccc(N2CCN(c3ccc(F)cc3)CC2)cn1 | 10.5% (inactive) | –
CC(=O)Nc1ccc(S(=O)(=O)N2N=NC3C2C2CC4C3(CN(C(=O)OC(C)(C)C)S4(=O)=O)O2)cc1 (configuration not stated) | 11.6% (inactive) | –
CCc1ccc(S(=O)(=O)N/N=C\c2ccc([N+](=O)[O-])o2)cc1 | – | 56.2 µM (active)
Cc1cc(NC(=O)CCN2CCN(Cc3ccccc3)CC2)ccc1Br | -5.6% (inactive) | –
Cc1cc(C)c(C#N)c(N2CCC(C(N)=O)CC2)n1 | 15.7% (inactive) | –
CCN(CC)CCN(C(=O)c1ccc(S(=O)(=O)N2CCOCC2)cc1)c1nc2cc3c(cc2s1)OCCO3 | 7.56% (inactive) | –
Cc1ccc(C(=O)CSc2ccccc2C(=O)O)cc1 | 13.7% (inactive) | –

Structure (SMILES) | largest response in the series, negative = inhibition | Potency
Cc1[nH][nH]c(=O)c1C(c1ccc(-c2ccc(Cl)cc2)o1)c1c(C)[nH][nH]c1=O | – | 39.8 µM (active)
C#CC(CCN1CCCCC1)(OC)c1ccccc1 (configuration not stated) | 23.4% (inactive) | –
Cc1ccc(-c2ncc(Cl)cc2-c2ccc(S(C)(=O)=O)cc2)cn1 | 13.6% (inactive) | –
Cc1cc(-c2n[nH]c(=S)n2/N=C/C(Br)=C/c2ccccc2)n[nH]1 | – | 39.8 µM (active)
CCCCCn1c(SCCC(C)C)nc2c1c(=O)[nH]c(=O)n2C | – | 28.2 µM (active)
Cn1c(CNC(=O)c2ccccc2F)nnc1SCc1ccc(F)cc1 | -14.5% (inactive) | –
COc1ccc(N(C(=O)c2snc(C(N)=O)c2N)C(C(=O)NC2CCCC2)c2ccc(C)o2)c(OC)c1 (configuration not stated) | -2.29% (inactive) | –
O=C(C1CC(=O)N(c2ccc(Br)cc2)C1)N1CCCC1 (configuration not stated) | 5.88% (inactive) | –
CCCCC(CC)CNCc1cccn1CCN1CCOCC1 (configuration not stated) | -12.1% (inactive) | –
O=C(/C=C/c1ccc2c(c1)OCCO2)c1ccc(O)cc1 | -4.02% (inactive) | –
O=C(NCC(=O)N1CCN(c2ccccc2O)CC1)c1ccc2ccccc2c1 | 2.02% (inactive) | –
Cc1csc(NC(=O)NC2(C(F)(F)F)Oc3ccccc3O2)n1 | – | 8.91 µM (active)
COc1ccc(C2CC(c3ccc([N+](=O)[O-])cc3)=NN2C(C)=O)cc1 (configuration not stated) | 0.697% (inactive) | –
CCN(CC)CCCNC(=O)c1c(O)c2cc(F)cc3c2n(c1=O)C(C)CC3 (configuration not stated) | 2.11% (inactive) | –
CC(C)(C)c1ccc(C(CC(=O)O)NS(=O)(=O)Cc2ccccc2)cc1 (configuration not stated) | -0.492% (inactive) | –
Cc1ccc(S(=O)(=O)NNC(=O)/C=C/c2cccc(F)c2)cc1 | 9.18% (inactive) | –
Cc1ccccc1-c1nc(CS(=O)(=O)CC(=O)NC(C)c2ccccc2)c(C)o1 (configuration not stated) | 1.96% (inactive) | –
COc1ccc(C2(O)C(=O)Nc3ccccc32)cc1 (configuration not stated) | 5.11% (inactive) | –
CC(=O)c1cccc(NC(=O)C2CCN(C(=O)c3ccccc3Cl)CC2)c1 | -3.58% (inactive) | –
Cc1ccc2occ(/C=N/NC(=O)c3ccccc3C)c(=O)c2c1 | 18.5% (inactive) | –
Cc1cc(S(=O)(=O)NC2CCCC2)ccc1-n1cnnn1 | 16.3% (inactive) | –
